Test results taken from PubChem BioAssay.
“And” between values parts separate entries of the source, which are not always exact repeats. Equal values may be shown once. Inconclusive results are not listed. The source made the active and inactive calls. Unless noted, the rule behind the calls is not given here.

Key:
[1] = modulation of C. elegans fzo-1 (AID 1259413);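 note: fzo-1 mutant C. elegans worms in liquid wells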; conditions: C. elegans fzo-1 modulator screen, mean read-out; stronger effect = higher value
[2] = viability loss with induced miR-34 in A549 – imaging, A549 dox-inducible miR-34, nuclei and caspase counts, primary screen (AID 1347080;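 active = compounds whose cell count with miR-34 switched on is under 0.7 times the count with it off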); conditions: A549 miR-34 inducible, Hoechst nuclei count, 48 h
[3] = blockers of cellular phospholipid synthesis – cell-based, LOPAC library, screen 4, primary screen (AID 1347384); conditions: animal cells, phospholipid biosynthesis inhibition screen; at 10 µM
[4] = MELAS cybrid and Rieske KO viability enhancers – cell-based, MELAS cybrids, Rieske KO mouse fibroblasts, CellTiter-Glo, primary screen (AID 1508586;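 active = mean z-score across replicates of 1.96 or higher in either the MELAS or the Rieske mutant cell line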;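 note: z relative to plate mean and SD of compound and empty wells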); conditions: low glucose
[5] = viability loss in pontine glioma line – cell-based, SU-DIPG-XIII, MIPE4.0, CellTiter-Glo, qHTS, dose response (AID 1347061; cut-off not given, nearly all actives have AC50 up to about 37 µM;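 note: cells exposed to compound for 48 hours before readout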); conditions: CellTiter-Glo ATP luminescence
[6] = viability loss in pontine glioma line – cell-based, JHH-DIPG-1, MIPE4.0, CellTiter-Glo, qHTS, dose response (AID 1347062; cut-off not given, nearly all actives have AC50 up to about 27 µM); conditions: JHH-DIPG-1 viability, CellTiter-Glo ATP luminescence
[7] = viability loss in pontine glioma line – cell-based, SU-DIPG-IV, MIPE4.0, CellTiter-Glo, qHTS, dose response (AID 1347063; cut-off not given, nearly all actives have AC50 up to about 30 µM;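 note: compound exposure lasted 48 hours before the viability readout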); conditions: CellTiter-Glo ATP luminescence
[8] = viability loss in pontine glioma line – cell-based, SU-DIPG-XIII, MIPE5.0, CellTiter-Glo, qHTS, dose response (AID 1347064; cut-off not given, nearly all actives have AC50 up to about 23 µM); conditions: CellTiter-Glo ATP luminescence
[9] = viability loss in pontine glioma line – cell-based, SU-DIPG-XXV, MIPE5.0, CellTiter-Glo, qHTS, dose response (AID 1347065; cut-off not given, nearly all actives have AC50 up to about 26 µM;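 note: cells exposed to compound for 48 hours before ATP readout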); conditions: CellTiter-Glo ATP luminescence
[10] = growth inhibition of DIPG cells – cell-based, MIPE4.0 library, CellTiter-Glo luminescence, qHTS (AID 1347066; cut-off not given, nearly all actives have AC50 up to about 30 µM;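 note: cells exposed to compound for 48 hours before readout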); conditions: SU-DIPG-VI viability, CellTiter-Glo ATP luminescence
[11] = growth inhibition of DIPG cells – cell-based, MIPE5.0 library, qHTS (AID 1347068; cut-off not given, nearly all actives have IC50 up to about 30 µM); conditions: SU-DIPG-XXV viability
[12] = test system: Aerobactin synthetase IucA (Klebsiella pneumoniae); test: inhibition of K. pneumoniae IucA enzyme – biochemical, Tocris library, absorbance (AID 1345561); conditions: purified IucA enzyme assay, absorbance (OD) read-out; stronger effect = lower value;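 tested at 8 µM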;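 note: 100% = enzyme without compound and 0% = no enzyme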
[13] = chitosan synthesis blockers in C. neoformans – flow cytometry, Cibacron Brilliant Red staining (AID 1347148); conditions: Cryptococcus neoformans chitosan, stronger effect = lower value; at 10 µM unless noted;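 note: compound exposure lasted three days at 37 degrees C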
[14] = viability loss in pontine glioma line – cell-based, SU-DIPG-XVII, MIPE5.0, CellTiter-Glo, qHTS, dose response (AID 1347060; cut-off not given, nearly all actives have AC50 up to about 26 µM); conditions: CellTiter-Glo ATP luminescence
[15] = JHH-DIPG-1 glioma cell viability, MIPE5.0 library, CellTiter-Glo luminescence, qHTS (AID 1347067; cut-off not given, nearly all actives have AC50 up to about 26 µM;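 note: cells exposed to compound for 48 hours before readout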); conditions: JHH-DIPG-1 glioma viability, CellTiter-Glo ATP luminescence
[16] = stronger effect = lower value, cell number ratio, induced over uninduced
[17] = measured here: relative caspase fold change +Dox/-Dox
[18] = measured here: total cells with miR-34 induction, stronger effect = lower value
[19] = measured here: total cells without miR-34 induction
[20] = MELAS cybrid survival, CellTiter-Glo 48 h, stronger effect = higher value
[21] = Rieske KO mouse fibroblast survival, CellTiter-Glo 72 h

With Nc1c2c(nc3c1CCC3)CCCC2 the mean signal [1] was 275 (inactive), the fold change [2, 16] was 1.06 (inactive) and the fold change [2, 17] was 2.56. The cell count [2, 18] was 10500 and the cell count [2, 19] was 9920.

For CC(C(=O)O)c1ccc(CC2CCCC2=O)cc1 (stereo not given), the mean signal [1] was 276 (inactive), the fold change [2, 16] was 1.07 (inactive) and 1 (inactive) and the fold change [2, 17] was 0.862 and 2.11. For the same compound, the cell count [2, 18] was 11000 and 10200, the cell count [2, 19] was 10200 and the outcome [3] was “inactive”.

With COC(=O)CCc1ccc(OCC(O)CNC(C)C)cc1 (stereo not given) the mean signal [1] was 266 (inactive), the fold change [2, 16] was 0.896 (inactive) and 0.841 (inactive) and 0.908 (inactive) and the fold change [2, 17] was 0.838 and 0.901 and 1.51. For the same compound, the cell count [2, 18] was 9510 and 7720 and 9690, the cell count [2, 19] was 10600 and 9170 and 10700 and the z-score [4, 20] was -0.164 (inactive) and -0.834 (inactive) and -0.539 (inactive). For the same compound, the z-score [4, 21] was -0.149 and -1.1 and -1.41.

In the case of CN(C)CC[C@@H](c1ccc(Br)cc1)c1ccccn1, the mean signal [1] is reported as 234 (inactive), the fold change [2, 16] is reported as 0.946 (inactive) and the fold change [2, 17] is reported as 1.72. The cell count [2, 18] was 9070, the cell count [2, 19] was 9580 and the outcome [3] was “inactive”.

In the case of CCOc1cc(N)c(Cl)cc1C(=O)NCC1CN(Cc2ccc(F)cc2)CCO1 (stereo not given), the mean signal [1] is reported as 261 (inactive), the outcome [5] is reported as “inactive” and the outcome [6] is reported as “inactive”. The outcome [7] was “inactive”, the outcome [8] was “inactive” and the outcome [9] was “inactive”. The outcome [10] was “inactive”, the outcome [11] was “inactive” and the fold change [2, 16] was 0.847 (inactive) and 0.952 (inactive). For the same compound, the fold change [2, 17] was 1.51 and 0.602, the cell count [2, 18] was 7930 and 7020 and the cell count [2, 19] was 9370 and 7370. For the same compound, the z-score [4, 20] was -0.303 (inactive) and the z-score [4, 21] was -0.205.

In the case of NS(=O)(=O)Cc1noc2ccccc12, the mean signal [1] is reported as 260 (inactive), the remaining activity [12] is reported as 96.2% (inactive) and the outcome [3] is reported as “inactive”. The z-score [4, 20] was 0.598 (inactive) and -0.977 (inactive) and -0.661 (inactive) and the z-score [4, 21] was -0.432 and -0.0491 and -0.914.

For COc1cc(-c2ccc(=O)[nH]n2)ccc1OC(F)F, the mean signal [1] was 244 (inactive), the remaining activity [12] was 112% (inactive) and the fold fluorescence [13] was 7.45 [at 186.4 µM] (inactive). The z-score [4, 20] was 1.87 (inactive) and 1.14 (inactive) and the z-score [4, 21] was -0.582 and -0.616.

In the case of CN1CCN(C2=Nc3cc(F)ccc3Cc3ccccc32)CC1, the mean signal [1] is reported as 248 (inactive), the fold change [2, 16] is reported as 0.822 (inactive) and 0.853 (inactive) and the fold change [2, 17] is reported as 1.3 and 0.98. The cell count [2, 18] was 5980 and 8510, the cell count [2, 19] was 7280 and 9980 and the z-score [4, 20] was -0.621 (inactive). It also gave a z-score [4, 21] of 0.127.

In the case of Cc1nccn1CC1CCc2c(c3ccccc3n2C)C1=O (stereo not given), the mean signal [1] is reported as 237 (inactive), the outcome [6] is reported as “inactive” and the outcome [10] is reported as “inactive”. The z-score [4, 20] was -0.478 (inactive) and 0.555 (inactive) and 0.267 (inactive) and the z-score [4, 21] was 0.23 and 0.514 and 0.91.

In the case of CN(C)CC/C=C1/c2ccccc2COc2ccc(CC(=O)O)cc21, the mean signal [1] is reported as 251 (inactive), the outcome [14] is reported as “inactive” and the outcome [5] is reported as “inactive”. For the same compound, the outcome [6] was “inactive”, the outcome [8] was “inactive” and the outcome [9] was “inactive”. The outcome [10] was “inactive”, the outcome [15] was “inactive” and the outcome [11] was “inactive”. The fold change [2, 16] was 0.88 (inactive), the fold change [2, 17] was 0.692 and the cell count [2, 18] was 9640. The cell count [2, 19] was 10900, the z-score [4, 20] was 0.699 (inactive) and 0.823 (inactive) and the z-score [4, 21] was -0.41 and 0.615.
